Data on 14 molecules can be found in ChEMBL document CHEMBL1157539, “Thousands of chemical starting points for antimalarial lead identification” (Nature, 2010).

Broadly, the Inhibition is how much of the control response was suppressed. Lower therefore signals little suppression.

For the assay, the system named is HepG2. Kind of assay: GSK_TCMDC: Percent inhibition of human HepG2 cell line. Test compounds present at 10uM. The format is functional.
With `COCCCNC(=O)C1CCN(C(c2ccc(Cl)cc2)c2ccc(Cl)cc2)CC1`, the Inhibition came to 5%.

`c1cc(Cc2ccc(Nc3c4ccccc4nc4ccccc34)cc2)cc(Nc2c3ccccc3nc3ccccc23)c1` came in with an Inhibition of 91%. Next, `CS(=O)(=O)c1ccc(-c2cncc(Cl)n2)cc1`: 8%; `CCCC(CNCc1cccc(C)c1)CNc1cc(=O)c2ccccc2[nH]1` (centres undefined): 0%. Next, `CCN1CCN(CCCNc2c3ccc(Cl)cc3nc3ccc(OC)cc23)CC1.Cl`: 34%; `COc1ccc2nccc([C@@H](O)CN3CCC(NC(=O)c4cc5cccnc5[nH]4)CC3)c2c1.Cl`: 0%. The value for `CS(=O)(=O)Cc1ccc(Nc2nccc(-c3c(-c4cccc(NC(=O)c5c(F)cccc5F)c4)nn4ccccc34)n2)cc1` was 78%; that for `O=C(NCCCCCN1CCCN(C(=O)Nc2ccc(F)c(C(F)(F)F)c2)CC1)C1CC1c1ccc(Cl)c(Cl)c1` (centres undefined) was 61%. Molecule `Br.Cc1cc(Br)c(OCCCON2C(=N)N=C(N)NC2(C)C)c(Br)c1` gave an Inhibition of 62%. The value for `O=C(CCCCCNC(=O)c1ccc(O)c(-c2ccc(Cl)c(Cl)c2)c1)NCc1cccc(C(F)(F)F)c1` was 2%. Next, `CSc1nnc2n(Cc3ccccc3)c(=O)c3c(n12)-c1ccccc1CC31CCCCC1`: 0%; `O=C(Nc1ccc(N2CCNCC2)nc1)c1oc(-c2ccccc2)nc1C(F)(F)F`: 7%. Next, `Cc1[nH]c(C)c(-c2ccc(Oc3cccc(Cl)c3)cc2)c(=O)c1Cl`: 40%; `COc1ccc(/C=C/C(=O)NCCCCCN2CCC(c3c[nH]c4ccccc34)CC2)cc1O`: 9%.
